Screening data: PubChem BioAssay, several laboratories
Sampled rows, rich in hits. Any-hit rate of the full collection: about 3.5%.
BoNT F protease: inhibitors of Botulinum neurotoxin F light chain protease; inhibition, % at 10 µM; Multiplex microsphere protease cleavage assay, flow cytometry; actives 0.22% (n = 360,000); in the data active = inhibition above about 35%, passing the limit was not always enough; inconclusive = no clear call, values can overlap the other calls; note: plate controls were buffer without enzyme for full effect and enzyme alone for no effect
Autofluor counter: compound fluorescence in toxin protease inhibitor counterscreen; compound autofluorescence counterscreen, microsphere flow cytometry; stronger effect = higher value; fluorescence intensity (concentration not given with the values); actives 3.1% (n = 360,000); in the data active = fluorescence intensity above about 16000; inconclusive = no clear call, values can overlap the other calls
Anthrax LF inh2: inhibitors of Bacillus anthracis lethal factor protease. multiplex microsphere protease cleavage assay, LF. inhibition, % at 10 µM. actives 0.12% (n = 360,000); in the data active = inhibition above about 30%; inconclusive = no clear call, values can overlap the other calls; note: plate controls were buffer without enzyme for full effect and enzyme alone for no effect
Target sequence (P15917 whole entry, looked up): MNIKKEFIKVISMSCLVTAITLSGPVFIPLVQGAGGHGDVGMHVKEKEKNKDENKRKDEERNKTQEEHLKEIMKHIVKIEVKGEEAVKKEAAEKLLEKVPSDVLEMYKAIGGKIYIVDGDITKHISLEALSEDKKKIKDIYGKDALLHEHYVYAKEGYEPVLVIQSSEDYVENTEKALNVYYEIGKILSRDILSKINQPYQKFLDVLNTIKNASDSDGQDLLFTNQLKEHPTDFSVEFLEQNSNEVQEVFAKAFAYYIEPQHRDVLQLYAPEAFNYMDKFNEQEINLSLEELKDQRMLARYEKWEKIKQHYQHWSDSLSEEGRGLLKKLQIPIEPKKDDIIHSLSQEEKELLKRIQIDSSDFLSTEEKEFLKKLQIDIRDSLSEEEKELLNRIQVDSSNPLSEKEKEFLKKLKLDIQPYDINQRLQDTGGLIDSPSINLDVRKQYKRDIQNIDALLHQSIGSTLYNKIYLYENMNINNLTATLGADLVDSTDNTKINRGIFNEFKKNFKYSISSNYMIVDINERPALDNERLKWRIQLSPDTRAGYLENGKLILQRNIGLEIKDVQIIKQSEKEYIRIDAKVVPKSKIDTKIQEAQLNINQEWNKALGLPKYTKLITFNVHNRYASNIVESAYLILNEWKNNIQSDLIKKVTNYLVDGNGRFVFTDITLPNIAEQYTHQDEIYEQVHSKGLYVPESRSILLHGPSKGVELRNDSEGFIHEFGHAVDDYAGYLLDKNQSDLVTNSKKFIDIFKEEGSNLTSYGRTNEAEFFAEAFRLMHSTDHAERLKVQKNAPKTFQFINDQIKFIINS
BoNT-A LC inh2: inhibitors of Botulinum neurotoxin A light chain protease; multiplex microsphere protease substrate cleavage, flow cytometry; inhibition, % at 10 µM; actives 0.17% (n = 360,000); AID 588499; in the data active = inhibition above about 30%; inconclusive = no clear call, values can overlap the other calls; note: plate controls were buffer without enzyme for full effect and enzyme alone for no effect
SARS 3CLpro inh: SARS-CoV 3CLpro protease inhibition. P0C6X7. inhibition, % at 6 µM. AID 1706. actives 0.14% (n = 290,000). recombinant SARS-CoV 3CLpro, quenched FRET peptide cleavage; in the data active = inhibition above about 12%
BoNT-A LC CP1: inhibitors of Botulinum neurotoxin A light chain protease; shares compounds with BoNT F protease; multiplex microsphere protease assay, flow cytometry; inhibition, % at 10 µM; actives 3% (n = 720); AID 602139; in the data active = inhibition above about 32%
BoNT-F LC CP1: inhibitors of Botulinum neurotoxin F light chain protease | shares compounds with BoNT F protease | multiplex microsphere protease cleavage assay, flow cytometry | inhibition, % at 10 µM | 720 tested, under 10 active | AID 602140
Anthrax LF CP1: inhibitors of Bacillus anthracis lethal factor protease | multiplex microsphere protease cleavage assay, LF | 720 tested, under 10 active | shares compounds with BoNT F protease | inhibition, % at 10 µM | AID 602142
* marks the source's active call; other numbers are inactive results; ? = inconclusive; . = not tested or not shown; + = active, no number. Unless noted, the rule behind the calls is not given here.

SMILES	BoNT F protease	Autofluor counter	Anthrax LF inh2	BoNT-A LC inh2	SARS 3CLpro inh	BoNT-A LC CP1	BoNT-F LC CP1	Anthrax LF CP1
CC(C)=CC1C(C(=O)NCCOc2ccccc2)C1(C)C (centres undefined)	35.4*	3785	-5.7	0.9	1.1	-0.2	-5.9	-1.2
CCCOc1ccc(-c2nc(C#N)c(NCCCn3ccnc3)o2)cc1	57.7*	?	-37.7	58.2*	-1.0	-1.4	-3.0	0.3
CCCN1CCN(C(=O)c2cn(CC(C)C)c(=O)c3cc(OC)c(OC)cc23)CC1	0.8	9308	7.5	2.0	-3.0	.	.	.
Cc1ccc(-c2csc(NC(=O)c3ccccc3F)c2C(=O)O)cc1	35.0*	3981	20.3	3.5	9.6	-0.4	-4.9	-7.1
CCCS(=O)(=O)NC(=O)C1(C)CCCN(C(=O)c2nc(C)oc2C)C1 (centres undefined)	-1.2	3777	6.9	-0.3	.	.	.	.
CCN(CC)c1ccc(/C=N/N2CC(=O)NC2=S)cc1	1.3	3726	-9.6	-0.2	.	.	.	.
Cc1cc(NC(=O)CSc2nnc(C(F)(F)F)n2C)no1	13.8	4868	1.7	4.8	.	.	.	.
COCc1cc(CN2CCCC(C(=O)c3cccc(C(F)(F)F)c3)C2)ccc1OC (centres undefined)	43.4*	3106	-1.7	4.2	-3.5	-2.2	-0.5	-3.4
O=C(CCc1nnc(CCCc2ccccc2)o1)NCCCC1CCCC1	-14.3	2918	-2.5	-1.2	0.3	.	.	.
CC(C)Cc1cc(C(=O)Nc2ccccc2)c2ccccc2n1	42.6*	3635	-6.2	-1.3	-0.8	-0.9	-3.7	0.1
Cc1ccc2cccc(OCC(=O)Nc3cccc(S(=O)(=O)N4CCCC4)c3)c2n1	-12.6	6018	1.0	-0.8	.	.	.	.
CCCCC(CC)CNC(=O)C(=O)c1ccccc1NC(C)=O (centres undefined)	-3.0	8028	2.0	0.8	0.0	.	.	.
CCN(CC)C(=O)c1ccc(S(=O)(=O)c2ccccc2)cc1	43.1*	3400	-1.3	1.2	4.1	-0.7	-2.7	0.4
CC1(C)CC(NC(=O)C23CCC(C)(C(=O)C2=O)C3(C)C)CC(C)(C)N1 (centres undefined)	-3.1	4471	4.9	-0.3	-3.5	.	.	.
COc1ccc(C(CNC(=O)c2cccc(S(=O)(=O)Nc3ccccc3OC)c2)N2CCCC2)cc1 (centres undefined)	36.9*	11267	4.0	1.2	.	-9.9	-2.3	-3.6
CCOC(=O)C1CCN(C(=O)Nc2ccc(OCc3ccccc3)cc2)CC1	?	3889	30.8*	-4.4	6.4	0.3	0.2	-3.9
COc1ccc(OC)c(-c2nc3cc4ccccc4cc3nc2-c2ccccc2)c1	17.2	2721	22.2	62.5*	1.7	34.1*	7.2	26.1
CC(=O)NCCC(=O)N1CCCC(N2CCN(c3cccc(Cl)c3)CC2)C1 (centres undefined)	41.7*	3199	-0.7	0.9	1.2	-0.7	1.9	3.3
Cc1ccc(S(=O)(=O)N(CC(=O)NCc2ccncc2)Cc2ccccc2F)cc1	34.8*	2926	9.9	-1.5	-0.7	-0.4	-3.2	-1.9
O=C(Nc1c(F)cc(F)cc1Br)c1cc(-c2ccco2)on1	-0.1	9903	-5.3	-0.5	1.3	.	.	.
CCCCOc1ccc(C(=O)N2CCN(c3ccc(N4CCOCC4)nn3)CC2)cc1	59.2*	?	23.3	7.9	.	1.0	-2.6	2.0
Cc1cc(C)n(-c2nc3ccccc3nc2N2CCN(S(=O)(=O)c3ccc4ccccc4c3)CC2)n1	20.5	9467	24.6	34.2*	2.2	12.3	-3.1	5.6
Cn1c(Cl)cnc1C(O)(c1ccccc1)c1ccccc1	?	4817	-12.2	?	1.6	.	.	.
C[C@@H]1O[C@@H](OC[C@H]2O[C@@H](Oc3c(-c4ccc(O)c(O)c4)oc4cc(O)cc(O)c4c3=O)[C@H](O)[C@@H](O)[C@@H]2O)[C@H](O)[C@H](O)[C@H]1O	-17.5	5929	1.8	-1.4	-1.6	.	.	.
Cc1nc(C)c(-c2csc(NCc3ccccc3)n2)s1	7.0	4391	-0.3	0.1	1.2	.	.	.
SMILES	BoNT F protease	Autofluor counter	Anthrax LF inh2	BoNT-A LC inh2	SARS 3CLpro inh	BoNT-A LC CP1	BoNT-F LC CP1	Anthrax LF CP1
CCN(CCO)CC1CCCC2CCCCC21 (centres undefined)	0.9	4424	8.7	-0.3	.	.	.	.
c1ccc(-c2cnn3c(-c4ccccc4)c(-c4ccccc4)nc3n2)cc1	20.9	5602	20.8	37.0*	5.0	26.1	23.2	10.9
Cc1ccc(NC(=O)CCn2c(=O)[nH]c3ccsc3c2=O)cc1	.	.	.	.	1.5	.	.	.
O=C(NCc1ccc(Cl)cc1)c1noc2c1CCCC2	-3.7	8038	-5.8	-1.3	-0.3	.	.	.
CCOC(=O)c1cnc(SC2CC(=O)N(c3cccc(OC)c3)C2=O)nc1N (centres undefined)	33.6	3383	2.2	1.6	-1.5	1.7	-4.4	-0.7
COc1ccc(NS(=O)(=O)c2cccc(C(=O)Nc3ccccc3C(=O)O)c2)cc1	?	4460	2.7	-0.7	5.7	-0.7	-2.1	4.3
CCOc1ccc2c(C)cc(=O)oc2c1OCC	6.0	2512	7.0	-0.3	2.8	.	.	.
Cc1cccc2cc(C(c3nnnn3C3CCCC3)N3CCOCC3)c(=O)[nH]c12 (centres undefined)	-1.5	21873*	0.3	?	1.6	-3.0	-5.2	-3.6
CN(C)C(=O)c1cn(CCC#N)nc1-c1ccc2ccccc2c1	52.0*	3918	11.7	0.4	2.3	-0.8	-11.7	-0.1
CC(C)NC(=O)[C@H]1N2C(=O)c3ccccc3C2SC1(C)C (some centres undefined)	35.6*	3866	4.3	3.9	-1.7	0.0	-2.9	-2.7
COc1cc(NC(=O)c2c(OC)cccc2OC)ccc1NC(=O)c1cc2ccccc2o1	-38.8	3480	32.0*	-2.4	6.2	0.9	-1.4	-0.2
COc1cc(NC(=O)CCn2c(=O)[nH]c3ccsc3c2=O)cc(OC)c1	40.7*	4712	3.5	4.3	-7.0	0.1	-3.3	-4.3
CC(C(=O)NCC1CCCCC1)N(C)Cc1ccc(Br)cc1 (centres undefined)	-15.1	3698	2.5	0.7	2.1	.	.	.
CCCc1nn(C)c(C(N)=O)c1[N+](=O)[O-]	-2.3	5129	-5.9	-0.3	5.6	.	.	.
O=C(CC(=O)Nc1ccccc1F)Nc1ccccc1F	-4.1	4769	41.5*	-4.4	2.7	-1.7	-6.3	-3.6
S=C(Nc1ccc2nc(-c3ccccn3)c(-c3ccccn3)nc2c1)N1CCCCC1	8.0	2750	9.1	33.1*	-0.5	3.3	-2.6	0.4
COc1ccc2nc(NC(=O)CSC(C)C(=O)Nc3cc(C)on3)sc2c1 (centres undefined)	?	4402	?	84.8*	.	0.7	-0.9	1.8
Cc1ccc(C)c(Nc2nc(-c3ccncc3)nc3ccccc23)c1	41.6*	3520	-2.4	0.4	-4.8	-1.8	-0.4	-2.7
CCc1ccc(N2CC(C(=O)N3CCN(S(=O)(=O)c4cccc(F)c4)CC3)CC2=O)cc1 (centres undefined)	-2.4	3879	0.7	0.4	.	.	.	.
Cc1nnc(N(C(=O)c2cnccn2)c2ccccc2)s1	32.7	3628	-5.1	-0.4	-7.7	0.4	-1.3	2.3
